ATXN2 expr inh = inhibitors of ATXN2 expression. Potency, µM (highest dose often 57 µM), for inactives: at the highest dose activity change, negative = inhibition, most hits filed as inhibitors. HEK-293 ATXN2-luciferase reporter, luminescence, 24 h. 0.72% of 360,000 active; note: potency is the fitted concentration of half-maximal effect; % is set by controls: 0 for no effect and ±100 for the full control effect; nearly all actives have a fitted effect of over 55% in size
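qHTS (up to 57 uM final) was run with 24 h compound exposure of reporter cells at 37 °C. Each well was multiplexed: SteadyGlo luminescence measured ATXN2-luciferase expression after a fluorogenic Gly-Phe-AFC viability readout (25 uM final).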
HepG2 tox = HepG2 cytotoxicity, counter-screen for TGF-b inhibitors; HepG2 CAGA-GFP viability, ATP luminescence, 18 h; Potency, µM (highest dose often 46.1 µM), inactives show at the highest dose activity change, negative = cytotoxicity, actives largely listed as cytotoxic; 0.76% of 410,000 active; note: potency is the fitted concentration of half-maximal effect
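CellTiter-Glo luminescence gave cytotoxicity after 18 hours at 37 degrees C. The cells were HepG2 CAGA-GFP in 1% FBS DMEM, stimulated with 500 pg/mL TGF-beta after compound addition. %Activity was normalised to no-cell wells (complete cell-killing) and DMSO (no toxicity), and curves were fitted and classified.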
TGFb SMAD3 inh = inhibitors of TGF-b signaling; HepG2 CAGA-GFP TGF-b/SMAD3 reporter, GFP fluorescence, 18 h; TGF-beta stimulated, 500 pg/mL final; Potency, µM (series often up to 46.1 µM), without a hit: at the top dose activity, negative = inhibition, hits mostly inhibitors; 1.2% of 410,000 active; AID 588855; note: potency is the fitted concentration of half-maximal effect; % is set by controls: 0 for no effect and ±100 for the full control effect; nearly all actives have a fitted effect of over 65% in size
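Cell-based qHTS in HEPG2 carrying a CAGA-GFP Smad reporter; compounds added before 500 pg/mL final TGF-beta, 18 h incubation at 37 degrees C, GFP fluorescence quantified per cell by imaging cytometry.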
ATXN viability = viability counter-screen for ATXN expression inhibitors; Potency, µM (doses to about 56.7 µM), actives largely listed as cytotoxic; AID 651635; S2 cells (HEK-293 line with an ATXN2-luciferase reporter) viability, CellTiter-Fluor protease fluorescence, 24 h; 0.49% of 400,000 active; note: potency is the fitted concentration of half-maximal effect; nearly all actives have a fitted effect of over 40% in size
CtBP-E1A inh = inhibitors of CtBP/E1A interaction. AlphaScreen GST-E1A/His-CtBP binding, 1536-well; stronger effect = lower value. activity change, % (no concentration beside the values). 0.49% of 340,000 active. AID 651724; in the data active = activity change below about -65%; inconclusive = mostly about -30% to -63%; note: % is set by controls: 0 for no effect and ±100 for the full control effect
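Protein mix (5X: 125 nM each GST-E1A, His-CtBP) was incubated with pinned compound 2 h at 37 deg C in dark, in 50 mM Tris pH 8.0 buffer with 300 mM NaCl. Glutathione donor and nickel acceptor beads followed; AlphaScreen signal read after 1 h.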
Six1-Eya2 blk = inhibitors of human Six1/Eya2 interaction; activity change, % (concentration not given with the values); 0.56% of 360,000 active; AID 651725; AlphaScreen GST-Six1/His-Eya2 binding, biochemical; stronger effect = lower value; Q15475+O00167; in the data active = activity change below about -65%; inconclusive = mostly about -30% to -63%; note: % is set by controls: 0 for no effect and ±100 for the full control effect
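Compounds are tested against tagged Six1 and Eya2 proteins bridged by glutathione donor and nickel acceptor beads; after a one-hour incubation at 37 °C without light, AlphaScreen emission is recorded.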
The depositor's hits bear a star; [ ] = dose if it differs, or a comment. This is a sample that favours compounds with a hit; in the whole collection about 2.8% have one here. Unless noted, calls come from the whole dose curve; as a rule, active = well fitted curve in the direction sought with a large enough effect; inconclusive = small, poorly fitted or top-dose-only effect, or another doubt; inactive = no such curve, though single readings can be large; an effect the other way counts as inactive or inconclusive.

For Cc1cccc(C)c1NC(=O)c1sc(-n2nc(C)c(Cc3ccc4c(c3)OCO4)c2C)nc1C the results were ATXN2 expr inh 9.9%, HepG2 tox -17.5%, TGFb SMAD3 inh -12.2% and ATXN viability inactive.
COc1cc2c(NC3CCN(C(C)C)CC3)nc(N3CCCN(C)CC3)nc2cc1OCCOCCN(C)C was read as HepG2 tox -31.7% and TGFb SMAD3 inh 14.1µM*.
`Cc1cc(NC(=O)c2ccc(NC(=O)CCS(=O)(=O)c3cccs3)cc2)ccc1Br` gave HepG2 tox -24.2% and TGFb SMAD3 inh inconclusive.
For COc1ccc(N2CCN(C(=O)c3cn(C4CCCCC4)c(=O)c4c3c3ccccc3n4C)CC2)cc1 the results were ATXN2 expr inh -7.9%, HepG2 tox -86.3%, TGFb SMAD3 inh inconclusive and ATXN viability 11.2µM*.
For CCc1ccc(C2Sc3ccccc3NC3=C2C(=O)c2ccccc23)cc1 (configuration not stated) the results were ATXN2 expr inh -37.2%, HepG2 tox -32.7%, TGFb SMAD3 inh 11.2µM* and ATXN viability 28.2µM*.
Screening CCOC(=O)Cc1ccc(NC(=O)Nc2nnc(N3CCCCC3C)s2)cc1 (configuration not stated) returned HepG2 tox -39.5% and TGFb SMAD3 inh 11.2µM*.
CCOC(=O)N1CCC(NC(=O)c2cnn(-c3ccc(C)cc3)c2-n2cccc2)CC1 was read as HepG2 tox -3.3% and TGFb SMAD3 inh -3.0%.
`COc1ccc2sc(-c3ccc(N(C)C)cc3)c(C#Cc3cncn3C)c2c1` gave ATXN2 expr inh inconclusive, HepG2 tox 8.91µM*, TGFb SMAD3 inh inconclusive and Six1-Eya2 blk 3.1.
Screening COc1ccccc1CNc1ncc(-c2ccc(F)cc2)n1C returned ATXN2 expr inh -18.5%, HepG2 tox -27.8%, TGFb SMAD3 inh -3.8%, ATXN viability inactive, CtBP-E1A inh -0.9 and Six1-Eya2 blk -15.9.
Screening CCOc1ccc(NC(=O)CSc2oc(-c3ccc(F)cc3)nc2S(=O)(=O)c2ccc(C)cc2)cc1 returned HepG2 tox -2.6% and TGFb SMAD3 inh -12.5%.
For Cc1csc(NC(=O)c2cc(=O)[nH]c3ccc(S(=O)(=O)N4CCOCC4)cc23)n1 the results were ATXN2 expr inh 1.8%[11.3 µM], HepG2 tox -10.3%, TGFb SMAD3 inh -2.6%, CtBP-E1A inh -69.9* and Six1-Eya2 blk inconclusive.
For COc1ccc(N2CCN(Cc3cc(=O)oc4cc5c(cc34)CCCC5)CC2)cc1 the results were ATXN2 expr inh -15.9%, HepG2 tox 2.4%, TGFb SMAD3 inh -4.5%, ATXN viability inactive, CtBP-E1A inh -0.5 and Six1-Eya2 blk -11.2.
For COc1cccc(/C=N/NC(=O)COc2cccc3cccnc23)c1O the results were ATXN2 expr inh inconclusive, HepG2 tox -44.0%, TGFb SMAD3 inh inconclusive, ATXN viability inactive, CtBP-E1A inh -79.9* and Six1-Eya2 blk inconclusive.
`COc1cc(-n2nc(C)c3c2OC(N)=C(C#N)C3c2ccccc2)c(Cl)c(Br)c1O` (configuration not stated) gave ATXN2 expr inh -8.9%, HepG2 tox -31.9%, TGFb SMAD3 inh inconclusive, ATXN viability 14.1µM*, CtBP-E1A inh inconclusive and Six1-Eya2 blk inconclusive.
For O=C(c1ccoc1)N1CCN(c2cc(-c3ccccc3)nc3cc(-c4ccccc4)nn23)CC1 the results were ATXN2 expr inh inconclusive, HepG2 tox -36.6%, TGFb SMAD3 inh inconclusive, ATXN viability inconclusive, CtBP-E1A inh 7.5 and Six1-Eya2 blk 10.9.
For CC(C)Cc1cc(CN2CCC(CO)(Cc3cccc(C(F)(F)F)c3)CC2)[nH]n1 the results were ATXN2 expr inh -16.8%[11.3 µM], HepG2 tox 15.8µM*, TGFb SMAD3 inh inconclusive, ATXN viability inactive, CtBP-E1A inh -4.4 and Six1-Eya2 blk -6.7.
`N#CC(C#N)=C1C=CC=CN1/C(=C\c1ccco1)C(=O)c1ccc(-c2ccccc2)cc1` gave ATXN2 expr inh inconclusive, HepG2 tox 11.2µM*, TGFb SMAD3 inh 7.08µM*, ATXN viability inconclusive, CtBP-E1A inh 12.4 and Six1-Eya2 blk -21.2.
Screening NNC(=O)c1cccc(COc2ccc(Br)cc2)c1 returned ATXN2 expr inh -33.8%, HepG2 tox -7.9%, TGFb SMAD3 inh -3.0%, ATXN viability inactive, CtBP-E1A inh -17.9 and Six1-Eya2 blk -5.8.
